Our source for the outcome and AC50 values is PubChem BioAssay (EPA / NIEHS).

One may read the AC50 as the midpoint of the concentration-response curve, whichever way the signal moves.

Read-out in experiment [1]: organic anion transporter (SLCO1B1), SLCO1B1 (gene 10599)
Nature of the experiment: CLD_SLCO1B1_48hr: CellzDirect (CLD) Gene Expression Assay for organic anion transporter (SLCO1B1) at 48 hours (AID 2283707). The gist of the method: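 SLCO1B1 transcript quantified by qNPA with chemiluminescent readout after 48 h of once-daily chemical exposure. Cultured human primary hepatocytes came from two donors, with 0.2% DMSO vehicle; positive-direction fitting against DMSO, cytotoxicity flagged by morphology.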

Read-out in experiment [2]: alkyl and aryl transferase (GSTA2), GSTA2 (gene 2939)
Nature of the experiment: CLD_GSTA2_48hr: CellzDirect (CLD) Gene Expression Assay for alkyl and aryl transferase (GSTA2) at 48 hours (AID 2283708).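 Further: active means mRNA induction above DMSO vehicle baseline.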 In outline: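 GSTA2 mRNA quantified by qNPA chemiluminescence in human primary hepatocyte lysates after 48 h of daily fresh chemical dosing. Increases fitted against 0.2% DMSO vehicle baseline; cytotoxicity from morphology annotated yes/no.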

Read-out in experiment [3]: glucuronosyltransferase (UGT1A1), UGT1A1 (gene 54658)
Nature of the experiment: CLD_UGT1A1_48hr: CellzDirect (CLD) Gene Expression Assay for glucuronosyltransferase (UGT1A1) at 48 hours (AID 2283709).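 Further: actives increase expression relative to DMSO so potency refers to induction.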 The gist of the method: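 Quantitative nuclease protection assay (chemiluminescent) for UGT1A1 mRNA at 48 h in human hepatocyte cultures from two donors, redosed daily with fresh solutions. Induction fitted relative to 0.2% DMSO; phase-contrast morphology annotated cytotoxicity.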

Read-out in experiment [4]: sulfotransferase (SULT2A), SULT2A1 (gene 6822)
As to the kind of experiment: CLD_SULT2A_48hr: CellzDirect (CLD) Gene Expression Assay for sulfotransferase (SULT2A) at 48 hours (AID 2283710).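 Further: hits raise SULT2A1 transcript above the 0.2% DMSO vehicle baseline.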 In outline:
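SULT2A1 transcript measured by qNPA chemiluminescence in human primary hepatocyte cultures after 48 h, with fresh dosing solutions on two consecutive days; gain-of-signal fitting against 0.2% DMSO vehicle; cytotoxicity annotated from phase-contrast morphology.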

The nature of experiment [5]: CEETOX_H295R_MTT_cell_viability: Viability Assessment in the CeeTox HT-H295R MTT Assay (AID 2283718; active means hit-call score of the fitted dose curve at least 0.9, where 1 is the maximum; inactive means score below 0.9;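 on AC50: curve fitted both ways so AC50 may mark viability loss or gain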). In outline: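 H295R cells prestimulated 48 h with 10 uM forskolin, then exposed 48 h to test chemical (0.1% DMSO final). Viability by MTT (0.5 mg/ml, 4 h, 37 C), absorbance 570/650 nm; percent change versus DMSO, bidirectional fit.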
Experiment [6] can be described thus: Tanguay_ZF_120hpf_ActivityScore_legacy: (Legacy) Oregon State University Tanguay Lab 120 Hour Post-fertilization zebrafish Assay Score for Activity (AID 2283742).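 On AC50: dechorionated Tropical 5D wild-type zebrafish embryos held singly per well; static exposure from 6 hpf until 120 hpf at 28 °C.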 The gist of the method:
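In this whole-embryo screen, dechorionated zebrafish were exposed from 6 hpf until 120 hpf at 28C under a 0.64% DMSO vehicle. Developmental malformations and death were recorded by brightfield microscopy as binary endpoints.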

Experiment [7] is described as follows: STM_H9_CystineISnorm_perc: Stemina devTOX quickPredict H9 human embryonic stem cell (hESC)-based Assay for Cystine (CYSS) Metabolite Biomarker, Normalized (AID 2283713; active means hit-call score of the fitted dose curve at least 0.9, where 1 is the maximum; inactive means score below 0.9). In outline: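 Cells are held undifferentiated and treated for 72h, receiving fresh medium with compound every 24h. Cystine secreted during the final day is quantified by UPLC-HRMS against a labeled spike-in, then expressed relative to the DMSO vehicle median.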

The nature of experiment [8]: STM_H9_OrnCyssISnorm_ratio: Stemina devTOX quickPredict H9 human embryonic stem cell (hESC)-based Assay for Ornithine (ORN):Cystine (CYSS) Ratio (AID 2283714). In outline: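 H9 hESC, 72h, q24h re-dose; last-day media → acetonitrile deproteinization → UPLC-HRMS. ORN:CYSS ratio from isotope-normalized EIC areas, vs 0.1% DMSO; MTX references on each plate.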
Experiment [9] deals with Luciferin 4-monooxygenase (Photinus pyralis) (UniProt P08659). Nature of the experiment: CCTE_Simmons_QuantiLum_inhib_2: CCTE's Firefly Luciferase Inhibition Assay, Simmons Lab (AID 2283767). The gist of the method: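 First, 5 ng purified luciferase in phosphate buffer with BSA is dispensed per well. Next, test chemicals (5 nM to 87.5 uM final, 0.5% DMSO) are added and incubated 30 min at 37C in darkness. Finally, luciferin reagent is injected and luminescence read kinetically.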

Read-out in experiment [10]: Glyceraldehyde-3-phosphate dehydrogenase (Homo sapiens) (UniProt P04406)
As to the kind of experiment: CLD_GAPDH_48hr: CellzDirect (CLD) Gene Expression Assay for Baseline Control (Glyceraldehyde 3-phosphate dehydrogenase) at 48 hours (AID 2283706).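 Further: active means higher GAPDH mRNA than DMSO vehicle.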 The gist of the method: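 GAPDH baseline-control readout: qNPA chemiluminescent mRNA quantitation in human liver primary cells 48 h after daily dosing on two consecutive days, vehicle 0.2% DMSO; gain of signal fitted against DMSO, cytotoxicity flagged by phase-contrast morphology.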

Read-out in experiment [11]: HMG-CoA synthase (HMGCS2), HMGCS2 (gene 3158)
As to the kind of experiment: CLD_HMGCS2_48hr: CellzDirect (CLD) Gene Expression Assay for HMG-CoA synthase (HMGCS2) at 48 hours (AID 2283711). In outline:
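mRNA induction read by qNPA chemiluminescence, 48 h after dosing. Cultured primary human liver cells (two donor preparations) received fresh compound daily over two days against 0.2% DMSO vehicle; morphology-based cytotoxicity noted alongside.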

For experiment [12], the system named is zebrafish Androgen Receptor (AR), gene 100005148. Nature of the experiment: ATG_zfAR_XSP1: Attagene TRANS-FACTORIAL Multi-Species (XSP1) HepG2 Assay for zebrafish Androgen Receptor (AR) (AID 2283771). In outline: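 Gain-of-signal versus DMSO was measured as reporter transcripts quantified by RT-PCR, fluorescent labelling and capillary electrophoresis after 24 h chemical exposure. The cells were HepG2 expressing a chimeric zebrafish AR-GAL4, co-stimulated with 3 nM 6-alpha-fluorotestosterone.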

Experiment [13] addresses zebrafish Estrogen Receptor (ESR1), esr1 (gene 259252) (UniProt P57717). Nature of the experiment: ATG_zfER1_XSP1: Attagene TRANS-FACTORIAL Multi-Species (XSP1) HepG2 Assay for zebrafish Estrogen Receptor (ESR1) (AID 2283772). In outline: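 Reporter mRNA induction, gauged via RT-PCR/capillary electrophoresis fluorescence relative to DMSO controls, in HepG2 cells transiently carrying GAL4-UAS reporter units; 24 h dosing.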

Experiment [14] has as its system chicken Androgen Receptor (AR), gene 422165. As to the kind of experiment: ATG_chAR_XSP1: Attagene TRANS-FACTORIAL Multi-Species (XSP1) HepG2 Assay for chicken Androgen Receptor (AR) (AID 2283768). The gist of the method: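 Reporter mRNA read by RT-PCR with fluorescent labelling and capillary electrophoresis 24 h after chemical dosing of transiently transfected HepG2 cells. Chicken AR-Gal4 chimera, partially stimulated with 3 nM 6-alpha-fluorotestosterone; activity fitted upward relative to DMSO.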

Experiment [15] concerns frog Androgen Receptor (AR), gene 399456. Nature of the experiment: ATG_frAR_XSP1: Attagene TRANS-FACTORIAL Multi-Species (XSP1) HepG2 Assay for frog Androgen Receptor (AR) (AID 2283770). How it is done: ATG_XSP1_multi-species_TRANS is a cell-based, multiplexed assay created by modifying the existing Attagene TRANS-FACTORIAL system to include a panel of nuclear receptors from some or all the following species: human (Homo sapiens), mouse (Mus musculus), frog (Xenopus laevis), zebrafish (Danio rerio), chicken (Gallus gallus), and turtle (Chrysemys picta). The ECOTOX-FACTORIAL format uses HepG2, a human liver cell line, with measurements taken at 24 hours after chemical dosing in a 24-well plate. Xsp1 included 3 nM 6-alpha-fluorotestosterone to partially stimulate the androgen receptor.ATG_frAR_XSP1 is one of 29 assay components measured or calculated from the ATG_XSP1_multi-species_TRANS assay. It is designed to make measurements of mRNA induction, a form of inducible reporter, as detected with fluorescence intensity signals by Reverse transcription polymerase chain reaction (RT-PCR) and Capillary electrophoresis technology.The assay endpoint ATG_frAR_XSP1 was analyzed in the positive analysis fitting direction relative to DMSO as the negative control and baseline of activity. […] Furthermore, this assay endpoint can be referred to as a primary readout, because this assay has produced multiple assay endpoints where this one serves a reporter gene function. […]

Results filed as inconclusive are left out. Activity calls are given as the source filed them. How the source made its calls, unless noted: active means hit-call score of the fitted dose curve at least 0.9, where 1 is the maximum; inconclusive means response in the unintended direction; inactive means score below 0.9.

Chain of Luciferin 4-monooxygenase (Photinus pyralis) (P08659 whole entry, looked up): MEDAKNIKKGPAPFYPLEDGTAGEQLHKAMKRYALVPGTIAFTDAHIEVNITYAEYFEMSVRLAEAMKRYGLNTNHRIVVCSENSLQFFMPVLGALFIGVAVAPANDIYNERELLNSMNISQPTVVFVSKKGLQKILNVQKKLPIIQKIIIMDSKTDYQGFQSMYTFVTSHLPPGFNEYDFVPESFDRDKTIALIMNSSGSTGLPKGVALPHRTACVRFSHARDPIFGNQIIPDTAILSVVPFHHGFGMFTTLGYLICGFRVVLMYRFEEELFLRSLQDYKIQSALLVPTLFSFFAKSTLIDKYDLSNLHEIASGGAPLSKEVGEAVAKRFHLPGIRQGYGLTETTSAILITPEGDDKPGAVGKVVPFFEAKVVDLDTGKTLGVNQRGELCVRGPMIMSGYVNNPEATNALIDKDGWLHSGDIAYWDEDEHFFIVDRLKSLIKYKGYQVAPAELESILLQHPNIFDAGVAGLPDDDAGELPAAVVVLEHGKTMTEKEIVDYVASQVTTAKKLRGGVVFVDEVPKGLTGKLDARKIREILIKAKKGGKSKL
Chain of zebrafish Estrogen Receptor (ESR1), esr1 (gene 259252) (P57717 whole entry, looked up, the tested form may be a part): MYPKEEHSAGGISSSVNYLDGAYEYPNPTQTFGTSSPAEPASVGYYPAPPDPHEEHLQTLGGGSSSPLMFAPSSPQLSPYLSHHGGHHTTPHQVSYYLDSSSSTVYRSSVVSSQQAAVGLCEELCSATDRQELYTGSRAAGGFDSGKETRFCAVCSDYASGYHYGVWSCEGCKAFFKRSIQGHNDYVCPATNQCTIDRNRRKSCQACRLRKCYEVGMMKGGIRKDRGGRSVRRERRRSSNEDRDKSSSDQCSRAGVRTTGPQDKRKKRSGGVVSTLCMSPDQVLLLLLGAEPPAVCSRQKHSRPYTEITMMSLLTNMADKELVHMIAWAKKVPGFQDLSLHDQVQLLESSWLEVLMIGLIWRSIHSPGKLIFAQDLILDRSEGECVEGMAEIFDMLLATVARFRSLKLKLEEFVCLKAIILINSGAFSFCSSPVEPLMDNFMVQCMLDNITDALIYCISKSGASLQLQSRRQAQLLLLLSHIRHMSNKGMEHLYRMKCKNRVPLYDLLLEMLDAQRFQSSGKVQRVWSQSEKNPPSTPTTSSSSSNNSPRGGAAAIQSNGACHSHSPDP
Chain of Glyceraldehyde-3-phosphate dehydrogenase (Homo sapiens) (P04406 whole entry, looked up): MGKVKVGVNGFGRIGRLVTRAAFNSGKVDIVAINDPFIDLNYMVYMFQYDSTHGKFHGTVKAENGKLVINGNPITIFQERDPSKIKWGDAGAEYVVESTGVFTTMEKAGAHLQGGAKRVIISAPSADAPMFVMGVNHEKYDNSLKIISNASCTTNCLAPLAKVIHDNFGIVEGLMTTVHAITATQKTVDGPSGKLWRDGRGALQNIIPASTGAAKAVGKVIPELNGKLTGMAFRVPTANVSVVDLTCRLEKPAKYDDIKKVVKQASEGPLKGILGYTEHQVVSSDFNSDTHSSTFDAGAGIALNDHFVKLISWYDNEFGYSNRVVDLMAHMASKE

For `CCC(C)(CC)c1cc(NC(=O)c2c(OC)cccc2OC)on1`, the call in experiment [1], in experiment [2] and in [6] was inactive. Further, the AC50 in [3] was 498 nM (active); in [4], 3780 nM (active); in experiment [5] it was 43000 nM (active).

With `CCOCCOC(C)=O`, the outcome in [7], in experiment [5] and in experiment [6] was inactive.

Turning to `Clc1ccc(C(Cl)(Cl)Cl)cc1`, the AC50 in experiment [7] was 77800 nM (active); in [8] it was 86500 nM (active). The result in experiment [6] and in experiment [9] was inactive.

As to `NS(=O)(=O)C(F)(F)C(F)(F)C(F)(F)C(F)(F)C(F)(F)C(F)(F)C(F)(F)C(F)(F)F`, in [5], the call was inactive. The AC50 in experiment [6] was 38000 nM (active).

For `c1cc2ccc3cccc4ccc(c1)c2c34`, the call in experiment [5] and in experiment [6] was inactive.

In the case of `CN(C)c1nc(=O)n(C2CCCCC2)c(=O)n1C`, the molecule was called inactive in experiment [10], in [3], in experiment [4], in experiment [11] and in experiment [6].

As to `CC#Cc1cc(C)nc(Nc2ccccc2)n1`, the molecule was classed as inactive in experiment [5] and in experiment [6].

Consider `CCC(C)c1cc([N+](=O)[O-])cc([N+](=O)[O-])c1O` (stereo not given), for which the outcome in [7] and in experiment [8] was inactive. Further, the AC50 in [6] is 346 nM (active).

Take `Cc1cc2c3c(c1)C(c1ccccc1)=N[C@@H](NC(=O)c1ccncc1)C(=O)N3CC2`: the call in [5] and in experiment [6] was inactive.

Regarding `CC(C)(c1ccccc1)c1ccc(O)cc1`, the values for the half-maximal activity concentration (AC50) in experiment [6] and in [13] were 27000 nM (active) and 1670 nM (active), respectively. Also, the molecule was classed as inactive in experiment [9] and in experiment [12].

For `Cc1ccccc1[N+](=O)[O-]`, the call in experiment [6] was inactive.

For `c1ccc(-c2ccccc2)cc1`, the call in [6] and in [9] was inactive.

Regarding `O=C(O)C(F)(F)C(F)(F)C(F)(F)C(F)(F)C(F)(F)F`, the molecule was called inactive in experiment [6].

With `O=C(NC(=O)c1c(F)cccc1F)Nc1cc(Cl)c(OC(F)(F)C(F)F)c(Cl)c1`, the molecule was classed as inactive in experiment [5], in experiment [6] and in [9].

For `CCCCCCCCCc1ccc(O)cc1`, the call in experiment [6] and in experiment [9] was inactive.

As to `O=S(=O)(O)C(F)(F)C(F)(F)C(F)(F)C(F)(F)F`, the molecule was classed as inactive in experiment [6].

In the case of `CC(C)C(=O)OCC(C)(C)C(OC(=O)C(C)C)C(C)C` (stereo not given), the AC50 in experiment [6] is 27200 nM (active).

Turning to `C[C@]12CCC(=O)C=C1CC[C@@H]1[C@@H]2CC[C@@]2(C)[C@H]1CC[C@]2(C)O`, the molecule was called inactive in [5] and in [6]. For the same molecule, the half-maximal activity concentration (AC50) is 0.449 nM (active) in experiment [14], 3.8 nM (active) in experiment [15], 0.293 nM (active) in experiment [12] and 39.6 nM (active) in experiment [13].
